Measured values reported in PubChem BioAssay AID925 (National Center for Advancing Translational Sciences (NCATS), 2007).
The campaign covered roughly 65,000 compounds. About 40 (0.06%) were called active. Calls follow the shape of the dose curve; as a rule, active = well fitted activation curve with a large enough effect; inconclusive = small, poorly fitted or top-dose-only effect; inactive = flat fitted curve, though single readings scatter. The entries come from a sample that favours actives as a whole.

Assay: qHTS Assay for Modulators of Hemoglobin Beta Chain Splicing; also: 0% is about no effect
Settings: HBB splicing reporter cell assay, EGFP reporter with mutant IVS2-654 intron; Potency: activation; series mostly up to 46.1 µM
Description: NIH Chemical Genomics Center [NCGC]
NIH Molecular Libraries Screening Centers Network [MLSCN]
PI Name: Dr. Ryszard Kole
Modulation of Alternative Splicing as Therapy
Abnormal splicing is associated with a number of diseases, including cancer and genetic diseases such as cystic fibrosis, muscular dystrophy and beta-thalassemia. Alteration of disease associated splicing patterns provides a promising target for treatment. […] Mutations in the second intron of the beta-globin gene at positions are clinically relevant and cause mis-splicing which results in an out of frame gene product.
EGFP-654 and 705 HeLa Cells as screen system.
HeLa cell lines were stably transfected with a construct in which the EGFP (enhanced green fluorescent protein) cDNA was interrupted by the second intron of the beta-globin gene (IVS2-654). The ISV2 intron contains mutations which cause mis-splicing of EGFP and premature termination of EGFP which results in a nonfluorescent protein product. […] Expression of the transgene was driven by the CMV promoter. We concluded that a low molecular weight compound, which restored correct splicing of intron 2 would also generate functional EGFP protein, resulting in a fluorescent signal. Thus, the HeLa cells that express the EGFP-654 construct can be used for high throughput screening of a chemical library.
NCGC Assay Protocol Summary:
High Throughput Screening. Freshly thawed HeLa EGFP-654 cells were seeded in 5 ul of optimem media (Invitrogen) containing 2 % fetal calf serum (Hyclone) and 1x penicillin/streptomycin (Invitrogen) at a concentration of 500 cells per well in 1536-well plates. Cells were incubated overnight at 37C in 5% CO2. The next day, cells were treated with DMSO, 500 nM antisense ISV2 654 PNA control oligo, or library compound and allowed to grow at 37C in 5% CO2 for 2 days. The PNA oligo blocked the mutation site in the intron and allowed proper (wild type) splicing to occur, resulting in full length EGFP expression and also allowed for optimization of the assay parameters. Plates were read in the Acumen Explorer (TTP Labtech) using 488 nm laser excitation and 500-520 nm emission PMT filter in a 1 x […] capture mode. Fluorescnet Fluorescent objects ranging in size from […] were measured and the total peak GFP intensity for each well was used for data analysis.
Keywords: Thalassemia, beta-thalassemia, beta-globin, EGFP, ISV2 654, ISV2 705, SSO, PNA, antisense, splicing, MLSMR, MLSCN, NIH Roadmap, qHTS, NCGC

activation, inactive:
CCCC(C(=O)OCCN(CC)CC)(c1ccccc1)c1ccccc1
Oc1ccc2ccccc2c1C=NCc1c(O)ccc2ccccc12 0.869% [at 9.22 µM, normalised to 500 nM splice-correcting PNA]
O=NO
Nc1nc2c(ncn2[C@H]2CC[C@@H](CO)O2)c(=O)n1C(=O)c1ccccc1 4.28% [at 9.22 µM, normalised to 500 nM splice-correcting PNA]
CCCCC(CC)CN (stereo not drawn)
CC(=O)/C(C)=N\O
CCNc1ncc2ncc(=O)n(CCc3ccccc3)c2n1
COC(=O)[C@@]1(Cc2ccc(F)cc2)[C@H]2c3cc(C(=O)N4CCCC4)n(Cc4ccc(OC(F)(F)F)cc4)c3C[C@H]2CN1C(=O)c1ccccc1
CC(C)c1ccc2c([Si](C)(C)C)c3c(nc2c1)-c1cccc(=O)n1C3
OC(CCl)CCl
C=CCOC(=O)c1ccccc1C(=O)OCC=C
CCCC[C@@H]1C[C@H]1C(NC(=O)c1ccc(-c2ccccc2)cc1)c1ccc(-c2ccccc2)cc1 (stereo partly drawn)
Cc1ccccc1-c1nc(N(C)Cc2ccco2)c2ccccc2n1
O=c1c(-c2cccs2)nc2cnc(Oc3ccccc3)nc2n1-c1ccccc1
COCCn1c(=O)c(-c2ccccc2)nc2cnc(N3CCOCC3)nc21
NC[C@@H]1O[C@H](O[C@@H]2[C@H](O[C@@H]3O[C@H](CO)[C@@H](COC[C@H]4O[C@@H](CN)[C@@H](O)[C@@H](O)[C@@H]4N)[C@@H]3O)[C@@H](O)[C@@H](N)C[C@H]2N)[C@@H](N)[C@H](O)[C@@H]1O 0.609% [at 20.6 µM, normalised to 500 nM splice-correcting PNA]
C[C@]1(C(=O)NCCc2c[nH]c3ccccc23)C=C[C@@H](Cc2ccccc2)N1C(=O)c1ccccc1
COc1ccccc1CNc1nc(-c2c(C)noc2C)nc2ccccc12
O=C(O)[C@@H](O)Cc1ccccn1 2.62% [at 9.22 µM, normalised to 500 nM splice-correcting PNA]
C=CC(=C)CCC=C(C)C
c1ccc(CSCCc2ccncc2)cc1 2.45% [at 9.22 µM, normalised to 500 nM splice-correcting PNA]
COc1ccccc1CNc1ncnc2ccc(-c3ccc4c(c3)OCO4)cc12
Cc1cc2nc3c(=O)[nH]c(=O)nc-3n(C[C@H](O)[C@H](O)[C@H](O)CO)c2cc1C
C/C=C1\C(=O)C[C@@H]2[C@@H]3CCC4=CC(=O)CC[C@@]4(C)[C@H]3CC[C@@]12C
O=C(c1csnn1)N1CCC2(CC1)CN(c1ncccn1)C2
CCCCNc1nc(C)nc2c1nc(-c1ccccc1)n2CCCCN(CC)CC
C=CC(=O)OCCOCCOCCOCCOC(=O)C=C
O=Cc1c(Cl)cccc1Cl
CCCCCCc1ccc(O)cc1O
CCON=C1C(C)(C)C(C)(C)C(C)(C)C1(C)C 1.16% [at 9.22 µM, normalised to 500 nM splice-correcting PNA]
CCOC(=O)[C@]1(C(/C=C/c2ccco2)NC(=O)OC)CCCC1=O (stereo partly drawn) 0.739% [at 9.22 µM, normalised to 500 nM splice-correcting PNA]
CC(=O)N1CCC2(CC1)CCN(c1ccncc1)CC2
COc1ccc(CNc2ncncc2-c2ccccc2C)c(OC)c1
CC(C)(C)NCC[C@@H](O)c1cc(C(F)(F)F)nc2c(C(F)(F)F)cccc12 0.766% [at 9.22 µM, normalised to 500 nM splice-correcting PNA]
OCCN1CCN(CC/C=C2\c3ccccc3Sc3ccc(C(F)(F)F)cc32)CC1
Cc1noc(C)c1-c1nccc(N2CCOCC2)n1
CCCC[C@@H]1C[C@H]1C(NC(=O)c1ccco1)c1ccc(C(=O)OC)cc1 (stereo partly drawn)
CCCNC(=O)OC[C@@H]1O[C@H](c2ccccc2)C=C[C@@H]1Oc1ccc(OC)cc1 -1.16% [at 9.22 µM, normalised to 500 nM splice-correcting PNA]
FC(F)(F)c1ccccc1-c1nc(-n2ccnc2)c2ccccc2n1
COCCNc1ccnc(-c2cccc(NS(C)(=O)=O)c2)n1
O=C(c1ccncc1)N1CCC2(CCN(Cc3cc(C(F)(F)F)cc(C(F)(F)F)c3)CC2)CC1
COC(=O)[C@H](C)[C@H]1C[C@]1(C)[C@H](NC(=O)OCc1ccccc1)c1ccccc1
COCCn1c(=O)c(-c2cccs2)nc2cnc(N3CCN(C)CC3)nc21
O=c1cc(-c2ccccc2)[nH]c2nc(Cl)ccc12
O=C1C(c2[nH]c3ccccc3c2O)=Nc2ccccc21
c1ccc(CNc2ncncc2-c2cccnc2)cc1
COc1ccc(NC(=O)N2CC3(CCN(C(=O)c4cccn4C)CC3)C2)cc1
COc1ccc2[nH]cc(CCNc3ncnc4ccc(-c5ccc(C(=O)N(C)C)cc5)cc34)c2c1
O=C(c1cnccn1)N1CCC[C@@]2(CCN(Cc3ccncc3)C2)C1
O=c1c(-c2ccc(F)c(F)c2)nc2cncnc2n1-c1ccccc1
C[C@@H]1O[C@@H](O[C@@H]2[C@@H](O)[C@H](OCCc3ccc(O)c(O)c3)O[C@H](CO[C@@H]3O[C@H](CO)[C@@H](O)[C@H](O)[C@H]3O)[C@H]2OC(=O)/C=C/c2ccc(O)c(O)c2)[C@H](O)[C@H](O)[C@H]1O
C[C@]12C=CC(=O)C=C1CC[C@@H]1[C@@H]2C(=O)C[C@@]2(C)[C@H]1CC[C@]2(O)C(=O)CO
CN1[C@H]2CC(OC(=O)[C@@H](CO)c3ccccc3)C[C@H]1[C@H]1O[C@H]12 (stereo partly drawn) 0.627% [at 20.6 µM, normalised to 500 nM splice-correcting PNA]
